Results filed as inconclusive are left out. Where a call stands in place of a potency, no number is given. A number with no mark means an inactive call. Calls of active or inactive are those of the source. The call rests on the fitted dose curve; in most records, active means well fitted curve in the direction sought with a large enough effect; inconclusive means small, poorly fitted or top-dose-only effect, or another doubt; inactive means no such curve, though single readings can be large; an effect the other way counts as inactive or inconclusive.
Assays:
MCC-13 = experiment: qHTS assay to identify novel small-molecules to repurpose for Merkel cell carcinoma treatment (AID 1296009); conditions: MCC and control cell lines, CellTiter-Glo viability, 72 h; series mostly up to 46 µM; further: nearly all actives have a fitted effect of over 60% in size; further: potency means the concentration at half of the fitted maximal effect
In short: (§1)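 Cells were treated for 72 hr at 37 degree celsius with compounds in 8- or 11-point dose response. Viability was read by CellTiter-Glo luminescence, normalized to no-cell (cytotoxicity) and DMSO controls.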

MKL-1 = experiment: as above; conditions: MCC and control cell lines, CellTiter-Glo viability, 72 h; series mostly up to 46 µM
In short: as §1

MKL-2 = experiment: as above; conditions: MCC and control cell lines, CellTiter-Glo viability, 72 h; series mostly up to 46 µM
In short: as §1

C33A = experiment: Primary qHTS to identify gynecologic anti-cancer compounds using libraries of approved drugs and bioactive compounds (AID 1345084); conditions: Gynecologic cancer cell panel viability, ATPlite luminescence, 48 h; series mostly up to 57.5 µM; further: nearly all actives have a fitted effect of over 55% in size; further: potency means the concentration at half of the fitted maximal effect
In short: (§2)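 ATP-based viability (ATPlite), 1,000 cells/well, 16 h pre-incubation, 48 h compound at 37 C, 5% CO2, 15 min RT before read.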

CASKI = experiment: as above; conditions: Gynecologic cancer cell panel viability, ATPlite luminescence, 48 h; series mostly up to 57.5 µM
In short: as §2

Es-2 = experiment: as above; conditions: Gynecologic cancer cell panel viability, ATPlite luminescence, 48 h; series mostly up to 57.5 µM
In short: as §2

JEG-3 = experiment: as above; conditions: Gynecologic cancer cell panel viability, ATPlite luminescence, 48 h; series mostly up to 57.5 µM
In short: as §2

OV90 = experiment: as above; conditions: Gynecologic cancer cell panel viability, ATPlite luminescence, 48 h; series mostly up to 57.5 µM
In short: as §2

PA-1 = experiment: as above; conditions: Gynecologic cancer cell panel viability, ATPlite luminescence, 48 h; series mostly up to 57.5 µM
In short: as §2

NIH3T3 [1] = experiment: Cytotoxic Profiling of Annotated Libraries Using Quantitative High-Throughput Screening (AID 1296008); conditions: Five cell lines viability, CellTiter-Glo ATP luminescence, 48-72 h; max response: hits give low values; further: nearly all actives have a fitted effect of over 60% in size
In short: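 Cells exposed to compounds for 48 or 72 hr at 37 degrees Celsius. Viability read as ATP-coupled luminescence with CellTiter-Glo after 10 min at room temperature.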

CAOV3 = experiment: Primary qHTS to identify gynecologic anti-cancer compounds using libraries of approved drugs and bioactive compounds (AID 1345084); conditions: Gynecologic cancer cell panel viability, ATPlite luminescence, 48 h; series mostly up to 57.5 µM; further: nearly all actives have a fitted effect of over 55% in size; further: potency means the concentration at half of the fitted maximal effect
In short: as §2

HeLa = experiment: as above; conditions: Gynecologic cancer cell panel viability, ATPlite luminescence, 48 h; series mostly up to 57.5 µM
In short: as §2

Hek293T = experiment: as above; conditions: Gynecologic cancer cell panel viability, ATPlite luminescence, 48 h, control line for the selectivity index; series mostly up to 57.5 µM
In short: as §2

SKOV3 = experiment: as above; conditions: Gynecologic cancer cell panel viability, ATPlite luminescence, 48 h; series mostly up to 57.5 µM
In short: as §2

HACAT = experiment: qHTS assay to identify novel small-molecules to repurpose for Merkel cell carcinoma treatment (AID 1296009); conditions: MCC and control cell lines, CellTiter-Glo viability, 72 h; at 44.8 µM (top of the series) unless noted; further: nearly all actives have a fitted effect of over 60% in size; further: potency means the concentration at half of the fitted maximal effect
In short: as §1

MCC-26 = experiment: as above; conditions: MCC and control cell lines, CellTiter-Glo viability, 72 h; series mostly up to 46 µM
In short: as §1

NIH3T3 [2] = experiment: as above; conditions: MCC and control cell lines, CellTiter-Glo viability, 72 h; at 44.8 µM (top of the series) unless noted
In short: as §1

WaGa = experiment: as above; conditions: MCC and control cell lines, CellTiter-Glo viability, 72 h; series mostly up to 46 µM
In short: as §1

UISO = experiment: as above; conditions: MCC and control cell lines, CellTiter-Glo viability, 72 h; series mostly up to 46 µM
In short: as §1

| SMILES | Potency (MCC-13) | Potency (MKL-1) | Potency (MKL-2) | Potency (C33A) | Potency (CASKI) | Potency (Es-2) | Potency (JEG-3) | Potency (OV90) | Potency (PA-1) | max response (NIH3T3 [1]) [%] | Potency (CAOV3) | Potency (HeLa) | Potency (Hek293T) | Potency (SKOV3) | outcome (HACAT) | Potency (MCC-26) | outcome (NIH3T3 [1]) | outcome (NIH3T3 [2]) | Potency (WaGa) | Potency (UISO) |
| --- | --- | --- | --- | --- | --- | --- | --- | --- | --- | --- | --- | --- | --- | --- | --- | --- | --- | --- | --- | --- |
| Nc1nc2ccc([N+](=O)[O-])cc2s1 | inactive | inactive | inactive | inactive | inactive | inactive | inactive | inactive | inactive | – | – | – | – | – | – | – | – | – | – | – |
| COc1cc(CNC(=O)CCCC/C=C/C(C)C)ccc1O | – | – | – | inactive | inactive | inactive | inactive | inactive | inactive | -2.4 | inactive | inactive | inactive | inactive | – | – | – | – | – | – |
| Fc1ccc2[nH]c(CN3CCN(c4ccccn4)CC3)cc2c1 | – | – | – | inactive | inactive | inactive | inactive | inactive | inactive | -28.5 | inactive | inactive | inactive | inactive | – | – | – | – | – | – |
| CN1[C@@H]2CC[C@H]1CC(OC(=O)C(CO)c1ccccc1)C2 (stereo not given in full) | – | – | – | inactive | inactive | inactive | inactive | inactive | inactive | 3.27 | inactive | inactive | inactive | inactive | – | – | – | – | – | – |
| O=C(O)[C@H](CC(=O)N1C[C@H]2CCCC[C@H]2C1)Cc1ccccc1 | – | – | – | inactive | inactive | inactive | inactive | inactive | inactive | 3.24 | inactive | inactive | inactive | inactive | – | – | – | – | – | – |
| S=c1[nH]c2ccccc2s1 | – | – | – | inactive | inactive | inactive | inactive | inactive | inactive | – | inactive | inactive | inactive | – | – | – | – | – | – | – |
| COC(=O)Nc1nc2ccc(C(=O)C3CC3)cc2[nH]1 | 7.5 µM (active) | – | – | 12.6 µM (active) | – | 3.16 µM (active) | 7.94 µM (active) | 11.2 µM (active) | 1.12 µM (active) | – | inactive | 2 µM (active) | – | 10 µM (active) | inactive | – | – | – | – | – |
| C#C[C@]1(O)CC[C@H]2[C@@H]3CCc4cc(O)ccc4[C@H]3CC[C@@]21C | – | – | – | inactive | inactive | inactive | – | – | – | -26.3 | inactive | – | inactive | 35.5 µM (active) | – | inactive | – | – | – | – |
| O=C1CN(/N=C/c2ccc([N+](=O)[O-])o2)C(=O)N1 | – | – | – | inactive | inactive | inactive | – | – | inactive | – | inactive | inactive | – | 22.4 µM (active) | – | – | inactive | inactive | 23.7 µM (active) | – |
| NC(=O)C(c1ccccc1)(c1ccccc1)[C@@H]1CCN(CCc2ccc3c(c2)CCO3)C1 | – | – | – | inactive | inactive | inactive | inactive | – | inactive | – | inactive | inactive | inactive | – | – | – | – | – | – | – |
| Cc1cc(O)c2ccccc2c1O | inactive | 21.1 µM (active) | – | inactive | inactive | – | inactive | inactive | – | – | inactive | inactive | inactive | inactive | inactive | – | – | – | 23.7 µM (active) | – |
| Oc1c(Br)cc(Br)c2cccnc12 | inactive | 11.9 µM (active) | 4.22 µM (active) | inactive | inactive | – | inactive | – | – | – | inactive | inactive | – | – | – | – | – | – | 11.9 µM (active) | 7.5 µM (active) |
| COC(=O)C1=C(C)NC(C)=C(C(=O)OCC(C)C)C1c1ccccc1[N+](=O)[O-] (stereo not given) | – | 21.1 µM (active) | 5.96 µM (active) | inactive | inactive | inactive | inactive | inactive | inactive | -5.79 | inactive | inactive | inactive | – | – | – | – | – | 21.1 µM (active) | 23.7 µM (active) |
| CC(C(=O)O)c1ccc(C(=O)c2cccs2)cc1 (stereo not given) | – | – | – | inactive | inactive | inactive | inactive | inactive | inactive | – | inactive | inactive | inactive | inactive | – | – | – | – | – | – |
| O=C(O)CC1CC(c2ccccc2)=NO1 (stereo not given) | – | – | – | inactive | inactive | inactive | inactive | inactive | inactive | -6.76 | inactive | inactive | inactive | inactive | – | – | – | – | – | – |
